# According to the supplement of paper PMC11417369:
# Whole data set: some 25,000 sequences, median “ln(normalized median fluorescence intensity)” near 9.3, cut for the highest 2% near 10. Only a selection was taken, and the highest values are over-represented in it overall.
# Test system: PF3D7_0420300 AP2 domain 1 (GST-tagged)
# Assay: gcPBM binding intensity (ln(normalized median fluorescence intensity)); higher = stronger DNA binding
# Procedure, shortened: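 The highest Masliner-normalised natural-log median intensity across replicate spots of either probe orientation is reported as binding intensity. GST-tagged P. falciparum DNA-binding domains expressed in E. coli were applied for 1 h to an Agilent 4 × 180k array of primer-extended double-stranded 36-bp intergenic genomic probes plus negative controls, and bound protein was detected with Alexa488 anti-GST antibody and scanned at 488 nm.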
row,Sequence,gcPBM binding intensity (ln)
1,AACATTTTAAATTATACACACATTTTGAATATATAT [CACACA_site3470],9.54
2,AATATAAATAAAAACACACACACACCCATATATATA [CACACA_site2267],10.1
3,AAAGAAGGGGGGGGAAAAAAAAATAAAAGAGGAAAA [XGTACX_negctrl_site92],9.59
4,TAATAATAGAGACACACACACATAGACATATAAATA [CACACA_site6729],10.2
5,TATATAAATTAACCAGTGCATTATTTGGAAATTATT,9.31
6,ATAATTTAAAAACATTGTACATTAATATATATGTAT [XGTACX_site8970],9.12
7,GTGCATATCTGATATACACACAATAAAATAGTATGT [CACACA_site7203],9.33
8,AAAAAAAAAAAAAACACACACACACCCATACAAAAT [CACACA_site1446],10.1
9,GATAGAAAAAAATAATGTACACACACATATATGTTT [XGTACX_site392],9.72
10,CCTTTATTAAATAAATGTACATATTTTTGTGTTCTT [XGTACX_site2052],9.4
11,AATGTACACCCACCCACACACAAACAAATATATATA [CACACA_site5521],10.2
12,AACAAACACGGACACACACACACACTAGAATGATTA [CACACA_site5364],10.2
13,ATCGTAGTATAATATGAACACACACCCACCCACAAA [CACACA_site8616],10.2
14,TTTTACAAATATTACTGTACACATTTTCATATAATT [XGTACX_site17],9.49
15,TTTAAATACAGACATACACACATACACGCACATATA [CACACA_site6400],9.85
16,AATAAATAAATATATACACACATATATATATAATAT [CACACA_site921],9.6
17,CAAAAAAAATTATACACACACACACCCATATATATA [CACACA_site1044],10.2
18,TTGATTTATATTTAATGTACATTTTTACAGAAAATT [XGTACX_site2747],8.93
19,AATATAAATAAAAACACACACACACGGATATTTATA [CACACA_site7134],10.3
20,ATATTAAAAATATATACACACATATATATAAATATA [CACACA_site2257],9.37
21,ATAAATAAGATACGTACACACATATACAAAATATAC [CACACA_site3661],9.95
22,CTATTTCATAAACACACACACACAAACAAACATATA [CACACA_site8234],10.4
23,ATAATATCATCAAACGCACACATACATAAATATATT [CACACA_site5230],9.55
24,TATATATATATATAAACACACATAAATATAAATATA [CACACA_site1121],9.6
25,GCCAAAAGGATATGCACACACACACCCATATATATA [CACACA_site2198],10.2
